# Data reported in PubChem BioAssay (EPA / NIEHS).
# Calls of active or inactive are those of the source. Rule for the calls: active = hit-call score of the fitted dose curve at least 0.9, where 1 is the maximum; inactive = score below 0.9.
# Assay: ATG_CMV_CIS: Attagene CIS-FACTORIAL HepG2 Assay for human CMV (Internal Marker) (AID 2282928);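 note: endpoint acts as a background internal control marker rather than a target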
# Conditions: HepG2 CMV promoter reporter, transcription factor profiling; actives raise or lower the signal
# Method in brief: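 After transient transfection of HepG2 with reporter transcription units driven by cis-regulatory promoters, cells receive test chemical for 24 h. Labeled reporter amplicons, digested with HpaI, are sized and quantified by capillary electrophoresis against DMSO.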
Compound,outcome,AC50
CO[Si](C)(OC)c1ccccc1,inactive,
COc1ccc(OC)c(OC)c1,inactive,
CN(C)CCOCCN(C)C,inactive,
CCC/C=C/C=O,inactive,
CC(=O)O[C@]1(C(C)=O)CC[C@H]2[C@@H]3C[C@H](C)C4=CC(=O)CC[C@]4(C)[C@H]3CC[C@@]21C,inactive,
CCc1ccc(C=O)cc1,inactive,
O=C(O)c1cn(-c2ccc(F)cc2)c2cc(N3CCNCC3)c(F)cc2c1=O,inactive,
c1ccc2c(c1)c1cccc3ccc4cccc2c4c31,inactive,
Cc1ccc(C=O)cc1,inactive,
Cc1cccc(C)c1[N+](=O)[O-],inactive,
COc1nc(C)nc(N)n1,inactive,
CCCCCCCCCCCCOCCO,,33.4 µM (active)
Clc1sc(Cl)c(Cl)c1Cl,inactive,
NC(N)=NC(=O)c1nc(Cl)c(N)nc1N,inactive,
O=c1[nH]c(=O)n([C@H]2CCCO2)cc1F,inactive,
CCC(O)CO (stereo not drawn),inactive,
CO[Si](CCCn1c(=O)n(CCC[Si](OC)(OC)OC)c(=O)n(CCC[Si](OC)(OC)OC)c1=O)(OC)OC,inactive,
Nc1cc(N)cc(C(=O)O)c1,inactive,
CCCC(=O)OCCC(C)CCC=C(C)C (stereo not drawn),inactive,

Compound,outcome,AC50
O=C(O)c1cccc(C(F)(F)F)c1,inactive,
CC[Si](OC(C)=O)(OC(C)=O)OC(C)=O,inactive,
O=S(=O)(O)NC1CCCCC1,inactive,
CCCCCCCCC=O,inactive,
CCCCOCCOCCSC#N,inactive,
CCCCCCCCCCCCSC,,100 µM (active)
CN1[C@@H]2CC(OC(=O)[C@H](CO)c3ccccc3)C[C@H]1[C@@H]1O[C@@H]12 (stereo partly drawn),inactive,
O=C(O)C[C@H](O)C[C@H](O)/C=C/c1c(C2CC2)nc2ccccc2c1-c1ccc(F)cc1,inactive,
CCn1c2ccccc2c2cc(N)ccc21,,31.7 µM (active)
COc1cccc(OC)c1,inactive,
CCC(=O)OCc1ccccc1,inactive,
O=[N+]([O-])c1ccc(C=Cc2ccc([N+](=O)[O-])cc2S(=O)(=O)O)c(S(=O)(=O)O)c1,inactive,
CC(C)C1CCC(O)CC1 (stereo not drawn),inactive,
CC(=O)O[C@H](CC(=O)[O-])C[N+](C)(C)C,inactive,
C=C(C)C(=O)OCCOC(=O)CC(C)=O,inactive,
O=C=NC1CCC(CC2CCC(N=C=O)CC2)CC1 (stereo not drawn),,64.8 µM (active)
O=c1cc(-c2ccccc2)oc2cc(O)cc(O)c12,,3.31 µM (active)
O=c1[nH]nnc2ccccc12,inactive,
OCCOc1cccc(OCCO)c1,inactive,
